This is a sample that favours compounds with a hit; in the whole collection about 2.4% have one here.
TMEM16A inh = TMEM16A chloride channel inhibitors, primary screen, cell-based, HTS; Anoctamin-1 (Mus musculus), Q8BHY3; HEK293 TMEM16A/YFP iodide influx fluorescence, ionomycin; normalized B-score (activity score, 25-100; higher = stronger inhibition) at 10 µM; actives 1.2% (n = 310,000);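 active = ratio plate-corrected score three or more library SD toward inhibition, starting fluorescence score within five deviations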;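 also: score derived from kinetic fluorescence span divided by baseline fluorescence per well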
Target sequence (Q8BHY3 whole entry, looked up): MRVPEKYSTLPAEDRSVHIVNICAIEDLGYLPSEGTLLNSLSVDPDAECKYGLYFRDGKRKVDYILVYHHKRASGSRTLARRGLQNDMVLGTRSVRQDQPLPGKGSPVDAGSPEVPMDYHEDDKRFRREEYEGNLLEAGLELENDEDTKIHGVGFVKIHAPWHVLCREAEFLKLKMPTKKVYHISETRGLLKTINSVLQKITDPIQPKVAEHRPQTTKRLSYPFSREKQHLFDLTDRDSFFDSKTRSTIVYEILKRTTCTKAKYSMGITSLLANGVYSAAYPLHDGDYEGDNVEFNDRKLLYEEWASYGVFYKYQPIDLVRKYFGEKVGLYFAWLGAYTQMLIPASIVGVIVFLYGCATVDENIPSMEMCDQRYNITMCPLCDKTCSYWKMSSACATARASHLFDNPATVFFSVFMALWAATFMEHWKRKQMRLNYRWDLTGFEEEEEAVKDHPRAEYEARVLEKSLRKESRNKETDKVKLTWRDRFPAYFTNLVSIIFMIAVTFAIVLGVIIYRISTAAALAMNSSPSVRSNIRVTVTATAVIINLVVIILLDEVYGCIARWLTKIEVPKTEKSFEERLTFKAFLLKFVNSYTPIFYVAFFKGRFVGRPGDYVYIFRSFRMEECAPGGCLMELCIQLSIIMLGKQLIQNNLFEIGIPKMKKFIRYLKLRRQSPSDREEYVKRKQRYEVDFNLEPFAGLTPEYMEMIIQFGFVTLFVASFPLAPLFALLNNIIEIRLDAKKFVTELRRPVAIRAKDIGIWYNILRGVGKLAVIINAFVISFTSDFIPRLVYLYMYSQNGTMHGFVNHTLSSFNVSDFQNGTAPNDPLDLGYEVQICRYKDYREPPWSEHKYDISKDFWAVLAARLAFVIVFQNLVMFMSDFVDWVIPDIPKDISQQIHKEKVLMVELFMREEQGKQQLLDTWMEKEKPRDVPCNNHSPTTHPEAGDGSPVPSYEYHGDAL
CHT block = inhibitors of human choline transporter CHT. High affinity choline transporter 1 (Homo sapiens), Q9GZV3. CHT-expressing cells, membrane potential dye, choline response; stronger effect = lower value. B-score at 10 µM. actives 0.86% (n = 310,000);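 active = B-score over 3 SD under the library average, and starting fluorescence ratio not unusually high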;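 also: choline stimulus applied at its EC90 after an EC20 pre-addition; B-score computed on integrated fluorescence ratio after choline addition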
TMEM16A act = TMEM16A chloride channel activators or potentiators, primary screen, cell-based, HTS. B-score at 10 µM. HEK293 TMEM16A/YFP-H148Q/I152L, iodide quench fluorescence; stronger effect = lower value. Anoctamin-1 (Mus musculus), Q8BHY3. actives 0.3% (n = 340,000);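 active = fluorescence-ratio B-score plate-corrected deviation score at least 3 library SD below zero, with starting fluorescence score within 5 deviations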;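 also: channel opened by trigger with iodide after compound preincubation; score built on the fluorescence ratio of max minus min over baseline; more negative score means more quench and so TMEM16A activation or potentiation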
CHT allo act = CHT positive allosteric modulators, primary screen, cell-based, membrane potential dye, choline EC20. High affinity choline transporter 1 (Homo sapiens), Q9GZV3. CHT-expressing cells; stronger effect = higher value; LV-AA mutant CHT in HEK293 cells. B-score at 10 µM. actives 0.49% (n = 310,000). AID 488977, 2010;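 active = initial fluorescence not abnormally high and integrated response B-score, plate-corrected, over 3 SD above library mean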
CHT activ conf = CHT activators, confirmation, cell-based, membrane potential dye, duplicate | shares compounds with CHT allo act | CHT-expressing cells, membrane potential dye fluorescence (FDSS); % of choline EC20–EC90 response window; HEK293 expressing CHT LV-AA mutant; choline added at its EC20 | activation, % at 10 µM | actives 91% (n = 2,500) | AID 504833, 2011;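 active = primary screen active, with duplicate mean activation above negative control mean plus 3 SD, cut at about 11% in these data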
HEK293 MP dye = membrane potential response in parental HEK293 cells, counter-screen for CHT activator project, cell-based, membrane potential dye; shares compounds with CHT allo act; membrane potential dye fluorescence (FDSS); measured after EC20 choline addition; ratio readout change at 10 µM, hits read low; actives 62% (n = 2,500); AID 623908, 2012;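 active = duplicate-averaged ratio beyond 3 SD from buffer wells, up or down, though filed actives are nearly all decreases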
An asterisk follows results filed as active; i = inactive; . = no result shown.

SMILES	TMEM16A inh	CHT block	TMEM16A act	CHT allo act	CHT activ conf	HEK293 MP dye
C(=N\n1cnnc1)/c1ccccn1	i	i	i	i	.	.
COc1cc(Nc2c3c(nc4ccccc24)CCCC3)cc(OC)c1OC	i	i	i	i	45*	-49*
CCC1COCCS(=O)(=O)N1Cc1ccccc1 (stereo unspecified)	i	i	i	i	.	.
CC(C)CC(=O)NC(=S)NNC(=O)c1ccc([N+](=O)[O-])cc1	i	i	i	i	.	.
O=C(c1ccco1)N1CCN(Cc2cc(=O)oc3cc(O)ccc23)CC1	.	.	i	.	.	.
O=C(C/C=N/OCc1ccc(Cl)cc1)c1cnc(-c2ccccc2)s1	i	i	i	i	.	.
COc1cc(C(CC(=O)N2CCCC2)c2c(OC)cc(OC)c3c(-c4ccccc4)cc(=O)oc23)cc(OC)c1OC (stereo unspecified)	i	i	i	i	.	.
O=c1cc(CSc2ccc(Cl)cc2)nc(-c2ccncc2)[nH]1	i	i	i	i	.	.
CN(Cc1cn(Cc2ccccc2)nc1-c1ccc2c(c1)OCO2)Cc1nccn1C	i	i	i	i	.	.
Cc1c(NC(=O)C(C)OC(=O)c2c3c(nc4ccccc24)CCC3)c(=O)n(-c2ccccc2)n1C (stereo unspecified)	i	i	i	i	.	.
COC(=O)Nc1cc(C)nc2ccccc12	i	i	i	6.8*	35*	-45*
COc1ccc(OC)c(Nc2c3ccccc3nc3ccccc23)c1	i	i	i	i	.	.
COc1ccc(CNC(=O)CN(C)S(=O)(=O)c2ccc3c(c2)c(=O)n(C)c(=O)n3C)cc1	i	i	i	i	.	.
Cc1cc(C)nc(SCc2cn3c(C)cccc3n2)n1	i	i	i	6.8*	44*	-53*
Cc1c2ccccc2cc(Cc2ccccc2)[n+]1C	i	i	i	6.7*	68*	-76*
Cc1nc([N+](=O)[O-])c(N2CCN(Cc3ccccc3)CC2)n1Cc1ccccc1	i	i	i	7.4*	33*	i
O=C1N(Cc2cccc(Cl)c2)C[C@@H]2C[C@@H](c3ccsc3)N3CCC[C@@]123	i	i	i	i	28*	i
CC(C)(C)n1nnnc1C(c1cccnc1)N1CCN(c2cccc(C(F)(F)F)c2)CC1 (stereo unspecified)	i	i	i	7.8*	21*	i
Cc1cn2nc(N)c3ccccc3c2n1	i	i	i	i	62*	-57*
O=c1c2ccccc2nc2n1C(CSCc1ccc(Cl)cc1)CS2 (stereo unspecified)	i	i	i	8.2*	11*	i
CN(C)Cc1cc(C(C)(C)c2cc(CN(C)C)c(O)c(CN(C)C)c2)cc(CN(C)C)c1O	i	i	i	8.3*	52*	-58*
COC1=C(Nc2ccc(OC)cc2)C(=O)c2ccccc2C1=O	i	i	i	6.5*	12*	-65*
Cc1ccc(OCCN(C)C(=O)C2CCC(=O)N(Cc3ccccc3F)C2)cc1 (stereo unspecified)	i	i	i	i	.	.
COc1cccc(C(=O)Nc2cc([N+](=O)[O-])ccc2N2CCN(C)CC2)c1	i	i	i	9.7*	49*	-82*
O=C(OCC(=O)N1CCCC1=O)c1cc(Cl)ccc1O	i	i	i	i	.	.
SMILES	TMEM16A inh	CHT block	TMEM16A act	CHT allo act	CHT activ conf	HEK293 MP dye
Cc1cc(C)c2ccc(N)nc2c1O	i	i	i	i	42*	-53*
COc1cccc(C(c2nnnn2Cc2ccco2)N2CCN(c3cccc(C)c3C)CC2)c1OC (stereo unspecified)	i	i	i	7.1*	20*	i
COc1ccc(C2=NC(C)(C)Cc3cc(OC)c(OC)cc32)cc1OC	i	i	i	i	72*	-83*
Cc1nc2ccccc2c2c1CC(C)S2 (stereo unspecified)	i	i	i	i	42*	-53*
CN(C)CCNS(=O)(=O)c1ccc2c3c(cccc13)C(=O)N2	i	i	i	6.5*	74*	-86*
CCOC(=O)c1c(CSc2ccc(C)cc2)n(C)c2cc(Br)c(O)c(CN(C)C)c12	i	i	i	i	.	.
CCOC(=O)C1C(C)N=C2SCC(=O)N2C1c1cccc(Br)c1 (stereo unspecified)	i	i	i	i	6	i
CCOC(=O)c1c(NC(=O)CN2CCN(C)CC2)sc(C(=O)Nc2ccccc2)c1C	i	i	i	i	.	.
COc1ccc(CCNCC(O)COc2c(C)cccc2C)cc1OC (stereo unspecified)	i	i	i	i	.	.
Cc1cc(C)c2cc3c(N)c(C(=O)N4CCc5ccccc5C4)sc3nc2c1	i	i	i	6.4*	-7	i
Cc1nc2ccccc2c2oc(C(=O)N3CCN(C4CCCCC4)CC3)cc12	i	i	i	i	.	.
CN(C(=O)COC(=O)C12CC3CC(CC(Cl)(C3)C1)C2)C1(C#N)CCCCC1	.	.	i	.	.	.
Cc1nc2c(C)[n+](CC(=O)c3ccccc3)ccc2n1C	i	i	i	i	44*	-38*
CCOc1cc(NC(=O)Nc2ccc(F)cc2)c(OCC)cc1NC(=O)CC	i	i	i	i	.	.
C/C(=N\NC(=O)c1nnn(-c2nonc2N)c1CN1CCC(C)CC1)c1cccc(Br)c1	i	i	i	i	16*	i
COc1ccccc1CNS(=O)(=O)c1ccc2c(c1)CC(C)N2C(=O)C1CC1 (stereo unspecified)	i	i	i	i	.	.
Cc1nonc1CN(C)C(=O)CC1C(=O)NCCN1Cc1ccc(F)c(F)c1 (stereo unspecified)	i	i	i	i	.	.
COc1cc2[nH]c(=O)n(CCCCCC(=O)NC3CCCC3)c(=O)c2cc1OC	i	i	i	i	.	.
COc1ccc(Br)cc1CN(C)C(=O)c1ccccc1OCc1c(C)noc1C	i	i	i	i	38*	i
